Several values for one entry are separate records, joined by “and”; a condition that tells them apart may be missing. Identical values can stand only once. Records with an inconclusive call do not appear. Activity calls are given as the source filed them. How the source made its calls, unless noted: active means hit-call score of the fitted dose curve at least 0.9, where 1 is the maximum; inactive means score below 0.9.
What was measured:
[1] = molecular target: human RAR-related Orphan Receptor beta (RORb), RORB (gene 6096) (UniProt Q92753); assay: ATG_RORb_TRANS: Attagene TRANS-FACTORIAL HepG2 Assay for human RAR-related Orphan Receptor beta (RORb) (AID 2283010; active means hit-call score of the fitted dose curve at least 0.9, where 1 is the maximum)
Chain of human RAR-related Orphan Receptor beta (RORb), RORB (gene 6096) (Q92753 whole entry, looked up, the tested form may be a part): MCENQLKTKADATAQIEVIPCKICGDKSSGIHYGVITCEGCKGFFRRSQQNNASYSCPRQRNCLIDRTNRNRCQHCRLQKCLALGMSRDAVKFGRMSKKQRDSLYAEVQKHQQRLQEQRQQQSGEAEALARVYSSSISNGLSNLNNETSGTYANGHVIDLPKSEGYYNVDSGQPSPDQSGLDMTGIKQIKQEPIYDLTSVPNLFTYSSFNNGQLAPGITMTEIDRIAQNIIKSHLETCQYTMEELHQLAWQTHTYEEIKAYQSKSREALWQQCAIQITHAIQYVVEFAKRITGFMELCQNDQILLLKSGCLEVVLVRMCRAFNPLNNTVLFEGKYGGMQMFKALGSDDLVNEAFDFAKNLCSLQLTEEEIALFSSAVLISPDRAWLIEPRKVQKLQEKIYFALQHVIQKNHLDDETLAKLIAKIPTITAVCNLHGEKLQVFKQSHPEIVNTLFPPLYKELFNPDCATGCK
Method in brief: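 Transfect HepG2 with multiple GAL4-UAS reporter transcription units; dose chemicals for 24 h; isolate RNA, reverse-transcribe and PCR-amplify reporter sequences; label, digest and resolve fragments by capillary electrophoresis; fit increases relative to DMSO.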

[2] = molecular target: Retinoic acid receptor RXR-alpha (Homo sapiens) (UniProt P19793); assay: ATG_RXRa_TRANS: Attagene TRANS-FACTORIAL HepG2 Assay for human Retinoid X Receptor alpha (RXRa) (AID 2283012; active means hit-call score of the fitted dose curve at least 0.9, where 1 is the maximum)
Chain of Retinoic acid receptor RXR-alpha (Homo sapiens) (P19793 whole entry, looked up, the tested form may be a part): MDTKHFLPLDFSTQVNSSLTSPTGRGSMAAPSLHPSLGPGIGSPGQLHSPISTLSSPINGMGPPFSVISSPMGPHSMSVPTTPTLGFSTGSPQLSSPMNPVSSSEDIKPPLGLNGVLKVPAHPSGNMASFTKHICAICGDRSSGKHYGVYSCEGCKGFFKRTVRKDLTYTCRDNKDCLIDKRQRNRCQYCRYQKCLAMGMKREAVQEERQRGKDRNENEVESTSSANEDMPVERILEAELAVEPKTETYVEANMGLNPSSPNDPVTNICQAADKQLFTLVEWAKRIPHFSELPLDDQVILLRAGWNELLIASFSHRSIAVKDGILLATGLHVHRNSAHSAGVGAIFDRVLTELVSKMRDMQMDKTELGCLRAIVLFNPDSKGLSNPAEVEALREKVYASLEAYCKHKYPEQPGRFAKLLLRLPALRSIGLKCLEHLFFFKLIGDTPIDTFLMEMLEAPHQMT
Method in brief: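 Measures exogenous chimeric NR-GAL4 activity in transfected HepG2 liver cells after 24 h of dosing. Induced reporter mRNA was detected by RT-PCR with capillary electrophoresis, and gain of signal was analysed against DMSO.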

[3] = molecular target: human Retinoid X Receptor beta (RXRb), RXRB (gene 6257) (UniProt P28702); assay: ATG_RXRb_TRANS: Attagene TRANS-FACTORIAL HepG2 Assay for human Retinoid X Receptor beta (RXRb) (AID 2283013; active means hit-call score of the fitted dose curve at least 0.9, where 1 is the maximum)
Chain of human Retinoid X Receptor beta (RXRb), RXRB (gene 6257) (P28702 whole entry, looked up, the tested form may be a part): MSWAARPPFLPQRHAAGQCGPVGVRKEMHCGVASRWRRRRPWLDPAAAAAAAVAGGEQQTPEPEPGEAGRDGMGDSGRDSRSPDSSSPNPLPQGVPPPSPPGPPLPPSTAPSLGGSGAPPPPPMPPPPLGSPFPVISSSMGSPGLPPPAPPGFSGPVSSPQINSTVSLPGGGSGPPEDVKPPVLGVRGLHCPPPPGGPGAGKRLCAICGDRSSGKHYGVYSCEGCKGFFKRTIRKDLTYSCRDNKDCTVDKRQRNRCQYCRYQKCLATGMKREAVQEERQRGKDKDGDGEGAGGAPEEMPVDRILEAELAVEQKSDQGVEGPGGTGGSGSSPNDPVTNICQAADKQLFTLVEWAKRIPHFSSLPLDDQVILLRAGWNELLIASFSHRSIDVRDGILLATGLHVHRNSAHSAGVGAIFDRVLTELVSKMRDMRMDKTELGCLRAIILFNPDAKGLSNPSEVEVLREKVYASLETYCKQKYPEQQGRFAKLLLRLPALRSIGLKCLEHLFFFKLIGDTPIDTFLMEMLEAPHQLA
Method in brief: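 Chimeric receptor-Gal4 activity was assessed in transiently transfected human HepG2 cells after 24 h exposure. Transcripts from GAL4-UAS reporters were quantified by fluorescent RT-PCR and capillary electrophoresis, with DMSO as negative control and baseline.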

[4] = molecular target: human Thyroid Receptor alpha (THRa1), THRA (gene 7067) (UniProt P10827); assay: ATG_THRa1_TRANS: Attagene TRANS-FACTORIAL HepG2 Assay for human Thyroid Receptor alpha (THRa1) (AID 2283014; active means hit-call score of the fitted dose curve at least 0.9, where 1 is the maximum)
Chain of human Thyroid Receptor alpha (THRa1), THRA (gene 7067) (P10827 whole entry, looked up, the tested form may be a part): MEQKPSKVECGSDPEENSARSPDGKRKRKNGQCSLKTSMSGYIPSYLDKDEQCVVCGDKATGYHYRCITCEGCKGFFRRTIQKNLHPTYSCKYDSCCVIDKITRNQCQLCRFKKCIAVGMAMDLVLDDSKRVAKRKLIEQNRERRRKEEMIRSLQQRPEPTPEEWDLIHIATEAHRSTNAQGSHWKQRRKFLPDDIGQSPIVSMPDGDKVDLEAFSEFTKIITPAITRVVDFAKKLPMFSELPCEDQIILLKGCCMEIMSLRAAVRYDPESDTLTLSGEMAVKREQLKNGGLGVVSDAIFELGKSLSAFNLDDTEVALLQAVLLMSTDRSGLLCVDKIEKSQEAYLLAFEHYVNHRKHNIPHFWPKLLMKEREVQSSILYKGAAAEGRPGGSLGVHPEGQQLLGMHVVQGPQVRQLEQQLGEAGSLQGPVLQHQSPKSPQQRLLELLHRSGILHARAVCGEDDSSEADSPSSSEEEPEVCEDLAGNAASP
Method in brief: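 First, HepG2 cells receive multiple GAL4-UAS reporter units and the chimeric receptor. They are then dosed for 24 h, after which RNA is reverse-transcribed, amplified, labelled, HpaI-cut and sized by capillary electrophoresis; gain relative to DMSO is scored.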

[5] = molecular target: human RAR-related Orphan Receptor gamma (RORg), RORC (gene 6097) (UniProt P51449); assay: ATG_RORg_TRANS: Attagene TRANS-FACTORIAL HepG2 Assay for human RAR-related Orphan Receptor gamma (RORg) (AID 2283011; active means hit-call score of the fitted dose curve at least 0.9, where 1 is the maximum)
Chain of human RAR-related Orphan Receptor gamma (RORg), RORC (gene 6097) (P51449 whole entry, looked up, the tested form may be a part): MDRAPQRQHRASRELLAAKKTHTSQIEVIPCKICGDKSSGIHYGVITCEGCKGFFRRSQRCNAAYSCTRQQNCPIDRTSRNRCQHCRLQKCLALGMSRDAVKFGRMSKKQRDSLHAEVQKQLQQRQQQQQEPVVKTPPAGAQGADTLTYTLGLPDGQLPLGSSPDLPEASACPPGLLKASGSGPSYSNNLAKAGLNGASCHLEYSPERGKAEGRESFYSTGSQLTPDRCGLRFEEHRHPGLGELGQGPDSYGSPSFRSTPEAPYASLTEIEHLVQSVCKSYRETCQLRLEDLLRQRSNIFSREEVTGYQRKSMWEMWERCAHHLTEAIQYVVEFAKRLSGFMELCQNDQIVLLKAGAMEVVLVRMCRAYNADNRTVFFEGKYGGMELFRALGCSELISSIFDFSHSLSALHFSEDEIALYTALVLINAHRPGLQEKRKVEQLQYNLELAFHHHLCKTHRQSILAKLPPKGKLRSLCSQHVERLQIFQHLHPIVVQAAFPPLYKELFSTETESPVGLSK
Method in brief: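 Activity is scored as increase in GAL4-UAS reporter mRNA over DMSO, detected by fluorescent RT-PCR and capillary electrophoresis in HepG2 cells transiently expressing a RORg-Gal4 chimera, 24 h after dosing.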

[6] = read-out: E-selectin (Homo sapiens) (UniProt P16581); assay: BSK_3C_Eselectin: BioMAP Diversity Plus: 3C Assay for Eselectin Biomarker Activity (AID 2283015); conditions: primary human endothelial cells (HUVEC); actives raise or lower the signal
Method in brief: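 Human vascular endothelium from umbilical vein is exposed to test chemicals for 24 h. E-selectin levels are read by ELISA and compared with DMSO controls.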

[7] = read-out: Interleukin-1 alpha (IL1a), IL1A (gene 3552); assay: BSK_BE3C_IL1a: BioMAP Diversity Plus: BE3C Assay for Interleukin-1 alpha (IL1a) Biomarker Activity (AID 2283016); conditions: primary human bronchial epithelial cells; actives raise or lower the signal
Method in brief: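 Signal from IL-1a ELISA, taken 24 h after chemical dosing of human bronchial epithelial cells, is compared with DMSO as baseline using bidirectional curve fitting.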

[8] = read-out: Monocyte Chemoattractant Protein-1 (MCP1), CCL2 (gene 6347); assay: BSK_3C_MCP1: BioMAP Diversity Plus: 3C Assay for Monocyte Chemoattractant Protein-1 (MCP1) Biomarker Activity (AID 2283017); conditions: primary human endothelial cells (HUVEC); actives raise or lower the signal
Method in brief: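 Endothelial cells from human umbilical vein are dosed with chemical, cultured 24 h, then assayed for MCP-1 by ELISA; both increases and decreases are modelled against DMSO controls.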

[9] = read-out: Monocyte Chemoattractant Protein-1 (MCP1), CCL2 (gene 6347); assay: BSK_4H_MCP1: BioMAP Diversity Plus: 4H Assay for Monocyte Chemoattractant Protein-1 (MCP1) Biomarker Activity (AID 2283018); conditions: primary human endothelial cells (HUVEC); actives raise or lower the signal
Method in brief: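 Endothelial cells from umbilical vein were treated with test chemical, then after 24 h MCP-1 levels were quantified by ELISA; endpoint values came from bidirectional fitting with DMSO as baseline of activity.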

[10] = read-out: Human Leukocyte Antigen - DR isotype (HLADR), HLA-DRA (gene 3122); assay: BSK_3C_HLADR: BioMAP Diversity Plus: 3C Assay for Human Leukocyte Antigen - DR isotype (HLADR) Biomarker Activity (AID 2283019); conditions: primary human endothelial cells (HUVEC); actives raise or lower the signal
Method in brief: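 Endothelial cells from human umbilical vein are treated with test chemical; after 24 h, HLA-DR levels are measured by ELISA. Data are fitted in both directions using DMSO as the baseline.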

Measured: AC50

Chain of E-selectin (Homo sapiens) (P16581 whole entry, looked up): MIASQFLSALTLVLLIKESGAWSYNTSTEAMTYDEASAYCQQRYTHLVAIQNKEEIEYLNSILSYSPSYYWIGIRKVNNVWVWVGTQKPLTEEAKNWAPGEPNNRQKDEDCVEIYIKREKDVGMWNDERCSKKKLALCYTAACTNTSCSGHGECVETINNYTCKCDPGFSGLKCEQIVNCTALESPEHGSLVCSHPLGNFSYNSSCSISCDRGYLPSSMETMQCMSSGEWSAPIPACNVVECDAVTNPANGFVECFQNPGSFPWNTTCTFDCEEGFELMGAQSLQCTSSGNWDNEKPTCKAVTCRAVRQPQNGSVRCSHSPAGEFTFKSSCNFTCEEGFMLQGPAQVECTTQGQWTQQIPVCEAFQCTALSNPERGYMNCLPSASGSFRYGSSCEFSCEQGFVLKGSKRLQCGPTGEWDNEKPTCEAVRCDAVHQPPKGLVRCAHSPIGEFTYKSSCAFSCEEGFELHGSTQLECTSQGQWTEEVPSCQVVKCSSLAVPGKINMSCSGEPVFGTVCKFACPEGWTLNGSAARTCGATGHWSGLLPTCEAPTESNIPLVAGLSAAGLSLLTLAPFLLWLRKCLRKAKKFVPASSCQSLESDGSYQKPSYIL

CC(C)OC=O
inactive: [1] | [2] | [3]

COc1ccccc1C=O
inactive: [1] | [2] | [3] | [4]

O=C(Cl)C(F)(F)C(F)(F)C(F)(F)C(F)(F)C(F)(F)C(F)(F)C(F)(F)F
active: [3] 34.6 µM
inactive: all other assays above

CCC(=O)OC(C)c1ccccc1 (configuration not stated)
inactive: [1] | [5] | [3] | [4]

CC(C)OC(=O)COc1ccc(Cl)cc1Cl
inactive: [1]

NC(=O)C(F)(F)C(F)(F)C(F)(F)C(F)(F)C(F)(F)C(F)(F)C(F)(F)F
not listed: [2]
inactive: all other assays above

O=C1C=CC(=O)N1c1ccccc1
inactive: [5] | [2] | [4]

C=CC(=O)OCC(F)(F)C(F)(F)C(F)(F)COC(=O)C=C
inactive: [5] | [2] | [4]
active: [6] 19.4 µM and 32.1 µM | [7] 23.2 µM and 17.5 µM | [8] 39.6 µM and 30 µM | [9] 30 µM and 8.24 µM | [10] 14 µM and 12.3 µM

CC(=O)C=O
inactive: [5] | [2] | [4]

COCCC(=O)OC
inactive: [5] | [4]

OCCC(O)CO (configuration not stated)
inactive: [2] | [3] | [4]

NC(=O)C(F)(F)C(F)(F)C(F)(F)F
not listed: [1] | [3] | [4]
inactive: all other assays above

From PubChem BioAssay (EPA / NIEHS)
